Most compounds without a hit are left out; they make up all but 3.4% or so of the library.
hgDAF12 agonist = agonists of H. glycines DAF-12 nuclear receptor | HEK293 GAL4-hgDAF12 UAS-luciferase reporter, agonist luminescence; normalized to butyrate control | activation, % at 6.8 µM | 1.8% of 370,000 active | AID 687014;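 active = activation above a cutoff set at the mean of all screened compounds plus 3 SD, cut at about 10% in these data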;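 also: 0% = DMSO wells and 100% = sodium butyrate wells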
ssDAF12 agonist = activates DAF-12 receptor from parasite S. stercoralis; HEK293 ssDAF-12/GRIP1 lit1-tk-luc reporter, luminescence; % of 3 µM dafachronic acid response; activation, % at 6.8 µM; 1% of 370,000 active;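 active = activation above the mean over all tested compounds plus 3 SD, cut at about 0.9% in these data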;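 also: 0% = DMSO-only wells and 100% = 3 µM delta7-dafachronic acid wells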
hcDAF12 agonist = activates DAF-12 receptor from parasite H. contortus; HEK293 hcDAF-12 lit1-tk-luc reporter, luminescence; 0% DMSO, 100% Δ7-dafachronic acid; activation, % at 6.8 µM; 1.4% of 370,000 active; AID 652067;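 active = activation above the mean of all tested compounds plus 3 SD, cut at about 5.5% in these data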;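 also: 100% = response to 3 µM Δ7-dafachronic acid high control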
APP 5'UTR act = activates APP 5'UTR luciferase reporter. SH-SY5Y APP 5'UTR luciferase reporter, luminescence; zero percent = DMSO vehicle wells. 1% of 190,000 active. activation, % at 2 µM;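 active = activation above a set limit, based on mean plus 3 SD of controls, cut at about 140% in these data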
NF-kB neuron act = NF-kB expression increase, human neuronal cells | NF-kB reporter expression; hits give high values | fold change at 12.5 µM | 1.6% of 190,000 active; in the data active = fold change above about 3.3
The depositor's hits bear a star; nt = no result shown.

SMILES | hgDAF12 agonist | ssDAF12 agonist | hcDAF12 agonist | APP 5'UTR act | NF-kB neuron act
COc1ccccc1N(CC(=O)NC1CCCCC1)C(=O)c1cnn(C(C)C)c1 | 0.3 | 1.3* | 3.0 | 12.5 | 1.16
COC(=O)C1(N(C)c2ccccc2)CCN(Cc2ccccc2)CC1 | -0.4 | -0.8 | 2.3 | nt | nt
Cc1cc(/C=C2\C(=O)NC(=O)N(c3cccc(Br)c3)C2=O)c(C)n1C | -0.2 | -1.1 | -0.2 | 10.0 | 1.21
NC(Cc1ccccc1)c1csc(Nc2ccccn2)n1 (centres undefined) | 10.7* | 0.3 | 3.9 | nt | nt
COC(=O)C(O)(c1ccc(NC(=S)NC(=O)c2ccc(Cl)cc2Cl)cc1)C(F)(F)F (centres undefined) | -3.3 | -0.8 | -2.3 | 14.6 | 1.35
O=C1OC(c2ccc(Cl)cc2)=N/C1=C\N1CC2CC(C1)c1cccc(=O)n1C2 (centres undefined) | 5.1 | 1.6* | -0.9 | nt | nt
O=C(Nc1ccc2ccccc2c1)c1nn(C23CC4CC(CC(C4)C2)C3)cc1Br | 2.2 | -1.3 | -1.2 | 14.2 | 1
Cc1nc(Cl)sc1C(=O)Nc1ccc2ccccc2c1 | 9.4 | -1.2 | -1.4 | 94.0 | 5.48*
O=c1[nH]c(=O)n(-c2cccc(F)c2)c(O)c1/C=C1\C=Nc2ccccc21 | 0.7 | 0.4 | 5.7* | nt | nt
CN(C(=O)Oc1ccc(F)cc1)c1ccccc1 | -2.0 | -1.1 | 0.1 | nt | nt
Cc1ccccc1CCC[C@H](CC1CCCCC1)CN(C)C(=O)Oc1ccccc1 | 2.3 | -0.4 | -1.9 | nt | nt
Nc1c2c(nc3ccccc13)CCN(Cc1ccccc1)C2 | 3.6 | 0.2 | 6.1* | nt | nt
CN1C(=O)[C@@]23C[C@]4(c5c[nH]c6ccccc56)c5ccccc5N(S(=O)(=O)c5ccccc5)[C@@H]4N2C(=O)[C@@H]1SS3 | -14.3 | -3.7 | -8.7 | nt | nt
c1cncc(-c2ccc3n2Cc2cnnn2-c2ccccc2-3)c1 | 1.8 | -1.7 | -3.5 | nt | nt
Cc1cc(/C=C2/C(=O)NC(=O)N(c3ccc(Br)cc3)C2=O)c(C)n1C | 2.7 | -0.2 | 5.9* | nt | nt
COc1ccc(-c2nc3ccccc3c(=O)o2)cc1 | 6.3 | -0.2 | 5.9* | 18.6 | 2.19
CN1c2ccc(Br)cc2[C@H]2NCC[C@H]2[C@H]1CO | 2.3 | 0.3 | 4.0 | nt | nt
N#CC1c2ccccc2-n2nncc2CN1C(=O)c1ccc([N+](=O)[O-])o1 (centres undefined) | -3.0 | -1.9 | -1.1 | nt | nt
C/C(=N\NC(=O)c1ccccc1)c1c(O)n(Cc2ccccc2)c(=O)[nH]c1=O | 11.4* | -0.8 | 2.7 | nt | nt
O=C(CN1C(=O)[C@@H](Cc2ccccc2)N=C(c2ccccc2)c2ccccc21)NC1CCCCC1 | -2.3 | -0.1 | -2.1 | nt | nt
Cc1cccc2c1=NC(=O)/C(=C/c1c(O)[nH]c(=O)[nH]c1=O)C=2 | -0.1 | 0.1 | 5.4 | -4.2 | 1.02
CSC(=Nc1ccccc1)c1c(O)n(C)c(=O)n(C)c1=O | 3.6 | -0.5 | 5.7* | 5.0 | 1.24
CC1CCN(CC(=O)c2ccccc2Cl)CC1 | 10.9* | -0.4 | 4.1 | -3.9 | 1.7
C/C(=N\NC(=S)Nc1ccccc1)c1c(O)n(C)c(=O)n(C)c1=O | 10.8* | 0.3 | 4.2 | 117.1 | 1.24
CC1(C)CN=C(Nc2nc3ccccc3s2)S1 | 9.7 | 1.5* | 5.4 | 125.8 | 4.73*
SMILES | hgDAF12 agonist | ssDAF12 agonist | hcDAF12 agonist | APP 5'UTR act | NF-kB neuron act
Nc1c(C(=O)NCCCc2ccccc2)c2nc3ccccc3nc2n1Cc1cccs1 | -3.8 | 2.3* | 2.0 | 9.5 | 0.67
Nc1ccc(Cl)c(Cl)c1 | 1.8 | 1.1* | 0.4 | nt | nt
COc1ccccc1N(CC(=O)NC1CCCC1)C(=O)c1cnn(C(C)C)c1 | -0.9 | -1.2 | -1.3 | -9.3 | 1.26
C/C(=N\Nc1cccc2ccccc12)c1c(O)n(Cc2ccccc2)c(=O)[nH]c1=O | -2.2 | 0.0 | 2.5 | 23.5 | 0.93
Fc1cccc(F)c1-c1nc(-c2ccc(Cl)cc2)no1 | 8.3 | 1.8* | 3.0 | nt | nt
Clc1ccc2[nH]c3c(c2c1)CCNC3 | 1.2 | 0.9* | -1.8 | nt | nt
CC[C@H](C)[C@@H]1OC(=O)[C@H](C(C)C)N(C)C(=O)[C@H](C(C)C)NC(=O)[C@@H](C)[C@@H](CCCC#CBr)OC(=O)[C@H](C(C)C)N(C)C(=O)C2CCCN2C1=O (some centres undefined) | -3.1 | -2.2 | -2.2 | nt | nt
N=c1c2c(-c3ccccc3)c(-c3ccccc3)n(Cc3ccccc3)c2ncn1C1CCC(O)CC1 (centres undefined) | 1.2 | -0.7 | -0.6 | nt | nt
CO[C@H]([C@H](C)/C=C/N(C)C=O)[C@@H](C)C(=O)CC[C@H](C)[C@H](O)[C@H](C)[C@H]1OC(=O)/C=C/C(C)=C/[C@H](O)[C@H](OC)C[C@@H]2C=CC[C@@H](C[C@H](OC)[C@@H](CO)[C@@H](OC)C[C@@H](OC)[C@@H]1C)O2 | -9.3 | -1.4 | -0.9 | nt | nt
Cn1c(O)c(C(=Nc2ccccc2)SCc2ccccc2Cl)c(=O)n(C)c1=O | 3.8 | -1.1 | 4.6 | nt | nt
CC(=O)N1c2ccccc2C(c2ccccc2)=NCC1C(=O)NCc1ccccc1 (centres undefined) | -1.3 | -0.7 | -1.8 | nt | nt
CC(=NNC(=S)N1CC2CCC(CC2)C1)c1nccs1 | 12.1* | 0.1 | 4.7 | nt | nt
O=C(CNC(=O)OCc1ccccc1)NC(Cc1ccccc1)P(=O)(Oc1ccccc1)Oc1ccccc1 (centres undefined) | -0.2 | -1.0 | -3.0 | nt | nt
O=C(CN1C(=O)[C@@H](Cc2c[nH]c3ccccc23)N=C(c2ccccc2)c2ccccc21)NC1CCCCC1 | 0.7 | -1.1 | -1.1 | nt | nt
CCN1CCN(c2cc(=O)n3ccccc3n2)CC1 | 1.6 | -0.2 | 0.8 | nt | nt
CCCCCCOc1ccc(CN2CCN(CC)CC2)cc1 | 4.9 | -1.6 | 0.3 | 144.8* | 1.13
O=C(NC(Cc1ccccc1)P(=O)(O)Oc1ccccc1)OCc1ccccc1 (centres undefined) | -2.7 | -1.0 | -1.0 | nt | nt
CCC(NC(=O)OCc1ccccc1)P(=O)(Oc1ccccc1)Oc1ccccc1 (centres undefined) | 0.6 | -0.8 | -3.1 | nt | nt
O=C(Nc1ccc(Cl)cc1)Nc1nccs1 | 10.5* | 0.0 | 1.9 | -60.1 | 2.29
CC1(C)CN=C(NCc2ccccc2)S1 | 0.4 | -0.8 | -1.2 | nt | nt
CN(C(=O)Oc1ccc(C(C)(C)C)cc1)c1ccccc1 | 11.3* | -0.6 | -2.0 | 13.1 | 1.9
CC/C(=N\Nc1ccccc1)c1c(O)n(C)c(=O)n(C)c1=O | -0.5 | -1.4 | 4.4 | 5.7 | 1.21
O=c1[nH]c(=S)[nH]c(O)c1/C=C1/C=c2ccccc2=N1 | 3.4 | 0.0 | 5.8* | nt | nt
COc1cc(C=C2C(=O)NC(=O)NC2=O)ccc1OCc1ccc([N+](=O)[O-])cc1 | 13.1* | -0.6 | 2.7 | 1.7 | 3.42*
CCN1CCN(c2nc3ccccc3s2)CC1 | nt | nt | nt | 60.7 | 4.69*
N#CC1c2ccccc2-n2nncc2CN1C(=O)c1cccnc1 (centres undefined) | 0.2 | -0.3 | -1.4 | nt | nt
COC(=O)C(O)(c1ccc(NC(=O)NC2CCCCC2)cc1)C(F)(F)F (centres undefined) | 11.3* | 0.7 | 0.9 | 35.5 | 1.16

Screening results (PubChem)
